# TDP1 cell CPT: DT40-hTDP1 cell growth loss with CPT | chicken DT40 Tdp1-/-;hTDP1 cells + 20 nM CPT, ATP luminescence, 48 h | Potency, µM (highest dose often 46.2 µM), for inactives: at the highest dose activity change, negative = growth inhibition, usual class: inhibitors | actives 12% (n = 420,000); also: potency is read from the fitted curve at half-maximal effect; nearly all actives have a fitted effect of over 55% in size
#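 Cell growth measured by CellTiter-Glo luminescence after a minimum 48 h, 37 C compound exposure with 20 nM CPT in Tdp1-knockout DT40 cells stably expressing hTDP1, seeded 400/well; qHTS titration format.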
# IL-1B inflam inh: inhibitors of inflammasome signaling (IL-1 beta secretion) | THP-1 LPS/ATP IL-1B secretion, AlphaLISA, 16 h; active compounds read low | activity change, % at 57.5 µM | actives 4.7% (n = 360,000); in the data active = activity change below about -50%; inconclusive = mostly about -30% to -49%
#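 THP-1 cells pretreated 1 hr with compounds (up to 57.5 uM final), then stimulated with LPS (250 ng/mL final) plus ATP (1.25 mM final); secreted IL-1B measured by AlphaLISA after 16 hr, decreased signal indicating inhibition.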
# HT1080 IDH1KD tx: toxicity to HT-1080 IDH1 knockdown cells (counter line) | HT-1080 IDH1 knockdown viability, ATP luminescence, 48 h | Potency, µM (doses to about 46.1 µM), for the others: at the highest dose activity, negative = toxicity, most hits filed as cytotoxic | actives 2% (n = 360,000) | AID 686971;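 also: potency is read from the fitted curve at half-maximal effect; 0% = DMSO wells and -100% = cell-free medium wells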
#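 After a 2 h attachment period, IDH1KD HT-1080 cells took pin-transferred compound for 48 h at 37 °C; ATP-based luminescence after 10 min room-temperature reagent incubation reported viability.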
# ELG1 DNA repair: blocks ELG1-dependent DNA repair in HEK293T cells. HEK293T ELG1-luciferase reporter, luminescence, 16 h; DNA damage induced by 5-fluorouridine. Potency, µM (doses to about 46.1 µM), inactives show top-dose activity change, negative = inhibition, actives largely listed as inhibitors. actives 2.3% (n = 330,000). AID 504467; also: potency is read from the fitted curve at half-maximal effect; nearly all actives have a fitted effect of over 55% in size
#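 Luminescence from the luciferase reporter, measured 30 min after ONE-Glo reagent at room temperature, was the read-out. Beforehand, 2,000 cells per well were exposed for 16 hr at 37 °C to 5-fluorouridine together with compound or vehicle.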
# DT40 TDP1 no CPT: qHTS for Inhibitors of human tyrosyl-DNA phosphodiesterase 1 (TDP1): qHTS in cells in absence of CPT; actives 15% (n = 420,000); DT40 Tdp1-/- hTDP1 cells, no CPT, ATP luminescence, 48 h; Potency, µM (titrated, usually from 46.2 µM), inactives show at the highest dose activity change, negative = growth inhibition, actives largely listed as inhibitors; AID 686978, 2013; also: potency is read from the fitted curve at half-maximal effect; nearly all actives have a fitted effect of over 55% in size
#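 Growth kinetics read by CellTiter-Glo luminescence after ≥48 hr at 37 °C. Cells: DT40 Tdp1-/- stably carrying human TDP1, 400 per well, compound exposure in the absence of CPT (DMSO vehicle).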
# HT1080-NT tox: kills 2HG-producing HT-1080-NT fibrosarcoma cells. HT-1080-NT fibrosarcoma viability, CellTiter-Glo ATP luminescence, 48 h. Potency, µM (top dose mostly 46.1 µM), for inactives: at the highest dose activity, negative = less viability, hits mostly cytotoxic. actives 1.6% (n = 360,000). AID 686970;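 also: NT is the 2HG producing partner of a matched IDH1 knockdown line; potency is read from the fitted curve at half-maximal effect; 0% = DMSO-treated cells and -100% = media-only wells without cells; nearly all actives have a fitted effect of over 55% in size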
#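 HT-1080-NT; 750 cells/well; 5% FBS RPMI; 48 h compound, 37 degrees C; CellTiter-Glo luminescence; curve fitting and curve-class assignment.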
# Active calls of the source: *; ? = inconclusive; . = no result shown; ! = not confirmed by another sample. In the library only some 19% were active in any assay of this set; here they are far more common. Unless noted, calls follow the shape of the dose curve; as a rule, active = well fitted curve in the direction sought with a large enough effect; inconclusive = small, poorly fitted or top-dose-only effect, or another doubt; inactive = no such curve, though single readings can be large; an effect the other way counts as inactive or inconclusive. Unless noted, % is scaled to controls: 0 for no effect and ±100 for the full control effect.
SMILES,TDP1 cell CPT,IL-1B inflam inh,HT1080 IDH1KD tx,ELG1 DNA repair,DT40 TDP1 no CPT,HT1080-NT tox
COc1cc(NC(=O)c2cccs2)ccc1NC(=O)Cc1ccccc1,0%,-17,3%,?,-5%,12%
COCOCCn1cc(CN2CCS(=O)(=O)N(Cc3ccc(-c4cccc(N(C)C)c4)cc3)C(C(C)C)C2=O)nn1 (stereo not drawn),15µM*,-10,-21%,.,21µM*,-25%
CCOC(=O)c1c(C)n(-c2ccccc2)c2ccc(OC(=O)c3ccccc3NC(=O)C(C)C)cc12,?,.,.,.,18µM*,.
CN(Cc1ccccc1)C(=O)c1ncn(Cc2ccccc2)c1C(=O)N(C)Cc1ccccc1,?,-3,-1%,?,18µM*,0%
Cc1ccc(N2CCOCC2)c2c1C(=O)c1ccccc1C2=O,?,?,?,?,16µM*,-23%
COc1ccc(-c2cn3c(n2)sc2cc(C(=O)NC4CCCCC4)ccc23)cc1,?,.,.,.,-24%,.
O=C(NNC(=O)c1ccco1)c1ccccc1,-14%,4,16%,?,-12%,8%
C=CCOc1c(Cl)cc(CNCCCN2CCOCC2)cc1OC,23µM*,4,-6%,-26%,-77%,?
Cc1cc(NC(=O)CSc2nc3c(C)ccc(C)c3cc2C#N)no1,?,12,-7%,0%,-19%,-4%
Cc1cc(NC(=O)COc2cccnc2[N+](=O)[O-])no1,-1%,-9,7%,-10%,-16%,-2%
COCCNC(=O)C1(C)CCCN(CCSc2ccccc2)C1 (stereo not drawn),?,12,?,.,13µM*,9%
Cc1onc(-c2c(F)cccc2Cl)c1C(=O)c1ccccc1O,-28%,-11,26µM*,-1%,?,?
CCc1ccc(NC(=O)CN2C(=O)CSc3ccc(S(=O)(=O)N(C)C)cc32)cc1,-13%,.,.,.,-21%,.
C=CCn1c(SCC(=O)Nc2cc(C)c(Cl)cc2OC)nnc1-c1ccco1,-15%,?,?,?,?,?
CCOC(=O)C1=C(C)NC2=C(C1c1ccc([N+](=O)[O-])cc1)S(=O)(=O)c1ccccc12 (stereo not drawn),?,-24,-3%,10µM*,?,-2%
CCc1ccc2c(c1)/C(=N/OC)C(=O)N2,?,-8,13%,19%,21µM*,3%
Cc1cccn2c(=O)c3cc(C(=O)NC(C)C)c(=N)n(Cc4ccncc4)c3nc12,-26%,-5,1%,21%,-16%,2%
Cc1ccccc1NC(=O)c1ccccc1-c1ccccc1,-9%,2,0%,6%,?,-1%
COC(=O)c1ccc([C@H]2Nc3ccc(S(=O)(=O)Nc4ccc(C)cc4)cc3[C@H]3C=CC[C@H]32)cc1,13µM*,.,.,.,15µM*,.
O=c1c2ccccc2oc2cc(NCCCN3CCOCC3)ccc12,?,-51*,-1%,?,?,-4%
O=C(Nc1nccs1)c1cc2sccc2n1Cc1ccc(Cl)cc1,-26%,13,2%,23%,-24%,0%
CC(C(=O)N1CCc2ccccc21)N1CCN(S(=O)(=O)c2ccc3c(c2)OCCCO3)CC1 (stereo not drawn),?,-29,-6%,.,?,-3%
O=C(/C=C/c1ccco1)NC(=S)Nc1cc(C(F)(F)F)ccc1N1CCOCC1,-20%,-19,-7%,10%,?,20%
COc1ccccc1C(=O)Nc1cc(-c2ccc(C)cc2)no1,?,?,-9%,?,13µM*!,-10%
O=S(=O)(Nc1cccc(-c2cn3cccnc3n2)c1)c1ccc(-c2ccccc2)cc1,?,1,-7%,?,15µM*,-6%
SMILES,TDP1 cell CPT,IL-1B inflam inh,HT1080 IDH1KD tx,ELG1 DNA repair,DT40 TDP1 no CPT,HT1080-NT tox
CCOc1ccc(CCNC(=O)Cn2nc(CC)n3c(cc4c(OC)cccc43)c2=O)cc1OCC,-17%,.,.,.,?,.
COc1ccc(C)cc1S(=O)(=O)N(CC(=O)Nc1ccc2c(c1)OCCO2)Cc1ccccc1,10µM*,-7,-28%,18µM*,?,-3%
COc1ccc(N(CC(=O)NCCc2ccc(S(N)(=O)=O)cc2)S(=O)(=O)c2c(C)noc2C)cc1,-5%,7,12%,7%,4%,1%
Cc1ccc(NC(=O)c2ncn(CCCN(CCCn3cnc(C(=O)Nc4ccc(C)c(C)c4)n3)Cc3ccc4[nH]ccc4c3)n2)cc1C,?,8,21µM*,.,15µM*,16µM*
CN(Cc1ccco1)C(=O)CN1C(=O)NC(c2ccccc2)(c2ccccc2)C1=O,-30%,-6,-1%,4%,-26%,-2%
Cc1ccc(C)c(N2CCN(C(=O)COc3cc(=O)n(C)c4ccccc34)CC2)c1,15µM*,-26,-16%,?,?,2%
Cc1cc(C)cc(NC(=O)C2CCCN(C(=O)c3cnn(-c4ccccc4)c3-n3cccc3)C2)c1 (stereo not drawn),18µM*,.,.,.,18µM*,.

# High-throughput results from PubChem.
